# Luciferase inh: Firefly luciferase inhibition profiling of diverse chemical library using quantitative high-throughput screening; purified P. pyralis luciferase, luminescence, biochemical; Potency, µM (top dose mostly 115 µM), usual class: inhibitors; Luciferin 4-monooxygenase (Photinus pyralis), P08659; AID 1347043, 2019; 76,000 compounds, 2.5% hits; also: nearly all actives have a fitted effect of over 65% in size
# Target sequence (P08659 whole entry, looked up): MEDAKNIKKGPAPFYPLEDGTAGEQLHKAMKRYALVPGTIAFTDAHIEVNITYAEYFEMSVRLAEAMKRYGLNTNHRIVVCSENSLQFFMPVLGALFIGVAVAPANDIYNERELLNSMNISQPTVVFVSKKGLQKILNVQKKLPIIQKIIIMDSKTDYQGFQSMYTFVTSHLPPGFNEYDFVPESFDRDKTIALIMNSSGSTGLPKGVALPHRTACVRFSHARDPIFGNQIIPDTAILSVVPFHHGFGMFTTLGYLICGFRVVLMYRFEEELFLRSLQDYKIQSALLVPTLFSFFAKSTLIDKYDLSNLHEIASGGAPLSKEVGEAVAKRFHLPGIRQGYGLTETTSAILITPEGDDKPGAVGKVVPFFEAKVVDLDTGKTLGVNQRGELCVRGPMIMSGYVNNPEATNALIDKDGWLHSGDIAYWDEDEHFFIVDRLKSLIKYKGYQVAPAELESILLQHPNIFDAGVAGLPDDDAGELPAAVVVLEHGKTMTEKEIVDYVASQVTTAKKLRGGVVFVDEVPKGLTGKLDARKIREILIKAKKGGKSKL
#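 FLuc 10nM, D-luciferin 10uM, ATP 10uM, Mg acetate 10mM, Tris acetate pH 7.5, Tween/BSA; cpd qHTS; enzyme added last; CCD luminescence.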
# HEK cytotox: Cytotoxic Profiling in HEK 293 Cell Line of Diverse Libraries Using Quantitative High-Throughput Screening. AID 1345083, 2018. Potency, µM (highest dose often 115 µM), for the others: at the top dose activity change, negative = cytotoxicity, usual class: inhibitors. HEK 293 viability, ATP luminescence (CellTiter-Glo), 48-72 h. 94,000 compounds, 6.6% hits; also: nearly all actives have a fitted effect of over 60% in size
#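 qHTS cytotoxicity; HEK 293, 250 cells/well; compound pinned; 48 or 72 hr, 37 degree Celsius, 5% CO2, 95% humidity; CellTiter-Glo, 10 min RT; luminescence (ATP).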
# 3T3 cytotox: Cytotoxic Profiling in NIH 3T3 Cell Line of Diverse Libraries Using Quantitative High-Throughput Screening | NIH 3T3 viability, CellTiter-Glo ATP luminescence, 48-72 h | Potency, µM (titrated, usually from 96.7 µM), for the others: top-dose activity change, negative = cytotoxicity, actives largely listed as inhibitors | 94,000 compounds, 4.3% hits | AID 1345082, 2018; also: nearly all actives have a fitted effect of over 55% in size
#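 First NIH 3T3 cells are plated at 400 cells/well; next compound is pinned in; then plates incubate 48 or 72 hr at 37 °C; finally CellTiter-Glo is added and luminescence read after 10 min.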
# hNpr1 antagonist: Natriuretic polypeptide receptor (hNpr1) antagonism - Primary qHTS; Atrial natriuretic peptide receptor 1 (Homo sapiens), P16066; HEK293 hNpr1 GloSensor cGMP, ANP-stimulated luminescence; Potency, µM (top dose mostly 46.3 µM), for inactives: at the highest dose activity change, negative = inhibition, usual class: inhibitors; 76,000 compounds, 1.6% hits; AID 1347048, 2019; calls by dose curve; also: nearly all actives have a fitted effect of over 60% in size
#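 HEK293 cells stably expressing human Npr1 and cGMP GloSensor pGS-40F, loaded 2 h with 2% GloSensor reagent, given compound 30 min at room temperature. Luminescence read before and 20 min after 0.1 nM hNppA.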
# GPT2 inh: Primary qHTS assay for inhibitors of Glutamate pyruvate transaminase 2 (GPT2); Alanine aminotransferase 2 (Homo sapiens), Q8TD30; Potency, µM (highest dose often 57.7 µM), for inactives: at the top dose activity change, negative = inhibition, actives largely listed as inhibitors; Recombinant GPT2, coupled pyruvate oxidase/HRP Amplex Red fluorescence; 100,000 compounds, 0.25% hits; also: nearly all actives have a fitted effect of over 60% in size
#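 GPT2 10ng/uL, a-KG 250uM, L-Ala 2mM, HEPES pH7.5 + 0.0001% Tween; 30 min RT. Then Amplex mix (PO/HRP/ThPP), 30 min RT dark, fluorescence. AOA 50uM used as positive control.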
# * marks the source's active call; other numbers are inactive results; i = inactive; ? = inconclusive; . = not tested or not shown; ! = not confirmed by another sample; [ ] = dose if it differs, or a comment. Only some compounds are listed: those with a hit (about 10% of all), similar ones and a draw of the others. Unless noted, calls follow the shape of the dose curve; as a rule, active = well fitted curve in the direction sought with a large enough effect; inconclusive = small, poorly fitted or top-dose-only effect, or another doubt; inactive = no such curve, though single readings can be large; an effect the other way counts as inactive or inconclusive. % is scaled to controls: 0 for no effect and ±100 for the full control effect; potency is read from the fitted curve at half-maximal effect.
SMILES,Luciferase inh,HEK cytotox,3T3 cytotox,hNpr1 antagonist,GPT2 inh
CCN1c2cc(C(=O)Nc3ccccc3)ccc2C(=O)N2CCCCC21 (centres undefined),?,?,?,0.0%,1.2%
Cc1noc(-c2ccc(OC3CN(C(=O)Cc4ccccc4)C3)cc2)n1,i,?,-13.0%,-14.6%,i
COc1ccccc1-c1ccc(C(=O)N2CCC(NC(=O)Cc3cccc(Cl)c3)CC2)cc1,.,15.8µM*!,15.8µM*,.,4.2%
Cc1noc2c(N3CCNC(=O)C3)cc(-c3cccc(C(F)(F)F)c3)nc12,i,?,?,-25.3%[70.6 µM],3.7%[88.5 µM]
CN1c2cc(C(=O)Nc3cccc(Cl)c3)ccc2C(=O)N2CCCCC21 (centres undefined),14.1µM*,?,?,-11.7%,1.4%
CC(=O)N1CCN(Cc2ccccc2-c2ccc(C)c(Cl)c2)CC1,.,?,?,.,i
COc1ccc(-c2ccc3ncc(Nc4cccc(N[S+](C)(=O)[O-])c4)n3n2)cc1OC,39.8µM*,?,?,-1.9%,?
O=C(NCCn1cccc1-c1nc(-c2ccccc2)no1)c1ccc(F)c(Cl)c1,i,44.7µM*,?,-13.7%,0.5%
C#CCNC(=O)c1cc(-c2ccc(Cl)nc2)nc2c1cnn2C,.,?,?,.,-4.8%
COc1ccccc1C(=O)N1CC(=O)N(CCCc2ccccc2)CC(O)C1 (centres undefined),.,?,-19.2%,.,.
COC(=O)c1ccc2nc(CO[C@H]3CN(Cc4cccnc4)C[C@H]3F)[nH]c2c1,i,-28.0%[172 µM],-13.8%[174 µM],2.3%[70.6 µM],2.8%[88.5 µM]
COc1ccccc1-c1cccc(C(=O)N2CCC[C@H]2C(=O)NCCc2ccc(Cl)cc2)c1,.,?,?,.,-13.1%
OC(c1nc(Nc2ccc(N3CCOCC3)cc2)n[nH]1)C1CC1 (centres undefined),i,?,?,-0.8%[70.6 µM],?
CN1C[C@@H](NS(=O)(=O)c2ccccc2)C[C@H]1c1nc(-c2ccc(F)cc2)no1,?,100µM*,?,-22.2%[70.6 µM],3.1%[88.5 µM]
CCc1nc(-c2c3n(c(=O)n(Cc4ccccc4C(F)(F)F)c2=O)CCCC3)no1,i,0.0%,i,5.2%,-17.9%
COc1ccc(NC(=O)N2Cc3[nH]cnc3C[C@H]2c2nc(-c3ccc(F)c(Cl)c3)no2)cc1,?,?,31.6µM*,?,0.2%
O=C1NC(=NC2CCCCC2)C2(CCN(Cc3cccnc3)CC2)N1c1cc(F)cc(F)c1,.,i,28.2µM*,.,-8.4%
COc1cc(C)ccc1OCC(=O)c1ccc2c(c1)N(CC(=O)N1CCCC1)C(=O)CO2,i,?,-24.2%,-8.8%,i
COc1ccc(C2(C(=O)N(C)Cc3cccc(OC(F)(F)F)c3)CCOCC2)cc1,.,?,?,.,-10.1%
O=C(NCc1ccccc1F)c1cn2cc(-c3ccc(F)cc3)sc2n1,.,-8.5%[172 µM],-17.1%[138 µM],.,1.3%[88.5 µM]
CC(=O)NC1(C)CN(Cc2ccc(-c3cccc(C(F)(F)F)c3)s2)C1,12.6µM*,63.1µM*,44.7µM*,?,-11.5%[88.5 µM]
O=C(Cc1c[nH]c2ncc(-c3cccnc3)cc12)NCc1ccccc1,i,89.1µM*,35.5µM*,?,-2.9%[88.5 µM]
CCCCc1cc(C[C@H]2CNCC[C@H]2CC(=O)Nc2nccs2)no1,63.1µM*,?,?,-11.9%[70.6 µM],4.4%[88.5 µM]
Cc1nn(-c2ccccc2)c(Oc2ccccc2)c1CCC(=O)NCC1CCCO1 (centres undefined),i,?,?,-13.2%,i
CC1Oc2ccc(NC(=O)c3ccccc3Cl)cc2CN(Cc2ccc(F)cc2)C1=O (centres undefined),i,39.8µM*,?,-16.2%,-17.8%
SMILES,Luciferase inh,HEK cytotox,3T3 cytotox,hNpr1 antagonist,GPT2 inh
NCc1cccc(-c2ccc(O)cc2)c1,.,-16.0%[172 µM],-20.6%[138 µM],.,?
Cc1ccc(NC(=O)c2cc3n(n2)CC(c2ccc4c(c2)OCO4)OC3)cc1F (centres undefined),i,39.8µM*,-25.6%,?,i
Cn1cc(CN[C@H]2[C@H](O)[C@H](O)C[C@@H]2c2ccccc2)c2ccccc21,i,?,?,1.2%[70.6 µM],-0.1%[88.5 µM]
Cc1nc(-c2ccc(F)cc2)n(Cc2cccc(C(F)(F)F)c2)c(=O)c1CCO,i,44.7µM*,?,-7.1%,-9.8%
Cc1ccccc1N(C)C1CN(C(=O)c2ccccn2)C1,.,79.4µM*,?,.,-22.9%[88.5 µM]
COCCNC(=O)c1cc(-c2ccc(F)cc2)nc2c1cnn2C,.,?,?,.,i
CC(C)CNC(=O)c1cc(-c2cccnc2)nc2c1cnn2C,.,?,?,.,-8.1%[88.5 µM]
CN1CCN(C(=O)c2cn3cc(-c4ccc(F)cc4)sc3n2)CC1,.,?,79.4µM*,.,4.8%[88.5 µM]
Cn1nc(-c2ccncc2)cc1NC(=O)Cc1ccc(F)cc1,.,-15.8%[172 µM],?,.,i
c1cncc(O[C@H]2COCCN(C3CCC3)C2)c1,i,?,50.1µM*,1.1%[70.6 µM],1.2%[88.5 µM]
CC(C)C[C@@H](NC(=O)[C@@]1(O)C[C@@H](O)[C@H](O)[C@@H](NC(=O)c2cccnc2)C1)C(N)=O,i,-5.7%[172 µM],-12.3%[174 µM],11.1%[70.6 µM],-1.8%[88.5 µM]
CC(C)c1ccc(Nc2n[nH]c(C(O)C3CC3)n2)cc1 (centres undefined),15.8µM*,?,?,-17.4%[70.6 µM],i
Cc1ccc(-c2nnc3ccc(NC4CCCCC4)nn23)nc1,i,70.8µM*,?,-17.1%[70.6 µM],-4.9%[88.5 µM]
Cc1ccc(C(=O)NCc2nnc3cc(-c4nc(C(C)C)no4)ccn23)cc1,i,3.7%,i,3.4%,i
O=C1CC2(CCN(Cc3cccnc3)CC2)Oc2cc(Cl)ccc21,25.1µM*,?,?,0.0%,i
CC1(C(=O)NCc2ccncc2)CCCc2cnc(NCc3ccccc3)nc21 (centres undefined),i,89.1µM*,25.1µM*,-2.2%[70.6 µM],?
Cc1ccccc1C(=O)NC1CCN(Cc2cccc(-c3ccc(F)c(F)c3)c2)CC1,.,50.1µM*,?,.,-18.0%
